In PubChem BioAssay (EPA / NIEHS):
The source made the active and inactive calls. Rule for the calls: active = hit-call score of the fitted dose curve at least 0.9, where 1 is the maximum; inactive = score below 0.9.

How the values were obtained:
Settings in all cases: mRNA level, 48 h; actives raise or lower the signal
[1] = read-out: growth arrest and DNA damage 45 (GADD45B), GADD45B (gene 4616); assay: LTEA_HepaRG_GADD45B: Life Technologies and Expression Analysis (LTEA) Assay for growth arrest and DNA damage 45 (GADD45B) using HepaRG (AID 2283461)
How it was run: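 Transcript level quantified by Fluidigm TaqMan qRT-PCR with three housekeeping genes for normalization, analyzed for up- or down-regulation against 0.5% DMSO. HepaRG cultures dosed 48 h at eight half-log concentrations up to 100 uM, duplicates.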

[2] = read-out: ABC Transporter (ABCC3), ABCC3 (gene 8714); assay: LTEA_HepaRG_ABCC3: Life Technologies and Expression Analysis (LTEA) Assay for ABC Transporter (ABCC3) using HepaRG (AID 2283462)
How it was run: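 Transcript level by TaqMan qRT-PCR, normalised to three housekeeping genes, fitted in both directions relative to vehicle. Chemicals tested in duplicate at eight half-log concentrations up to 100 uM for 48 h on HepaRG cells (0.5% DMSO).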

[3] = read-out: ABC Transporter (ABCC2), ABCC2 (gene 1244); assay: LTEA_HepaRG_ABCC2: Life Technologies and Expression Analysis (LTEA) Assay for ABC Transporter (ABCC2) using HepaRG (AID 2283464)
How it was run: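 Endpoint is ABCC2 transcript level from qRT-PCR, normalized to three housekeeping genes and fitted bidirectionally relative to DMSO. Human HepaRG cells received test chemical for 48 h at up to 100 uM (8 points, half-log steps, 0.5% DMSO), duplicate wells.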

[4] = read-out: Broad substrate specificity ATP-binding cassette transporter ABCG2 (Homo sapiens) (UniProt Q9UNQ0); assay: LTEA_HepaRG_ABCG2: Life Technologies and Expression Analysis (LTEA) Assay for ABC Transporter (ABCG2) using HepaRG (AID 2283465)
How it was run: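 HepaRG, 48 h exposure, 8-pt half-log series from 100 uM, 0.5% DMSO vehicle, duplicates. Readout: ABCG2 transcript by qRT-PCR (Fluidigm array), housekeeping-normalized; bidirectional curve fit relative to DMSO baseline.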

[5] = read-out: ATP-citrate lyase (ACLY), ACLY (gene 47); assay: LTEA_HepaRG_ACLY: Life Technologies and Expression Analysis (LTEA) Assay for ATP-citrate lyase (ACLY) using HepaRG (AID 2283466)
How it was run: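 qRT-PCR readout of ACLY transcript after 48 h chemical treatment of HepaRG cells; expression normalized to three housekeeping genes. Eight-point half-log series, highest 100 uM, 0.5% DMSO vehicle. Gain or loss fitted against DMSO baseline.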

[6] = read-out: Peroxisomal acyl-coenzyme A oxidase 1 (ACOX1) gene, ACOX1 (gene 51); assay: LTEA_HepaRG_ACOX1: Life Technologies and Expression Analysis (LTEA) Assay for Peroxisomal acyl-coenzyme A oxidase 1 (ACOX1) gene using HepaRG (AID 2283467)
How it was run: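 HepaRG, 48 h chemical exposure, 8-pt half-log series from 100 uM top, 0.5% DMSO vehicle, duplicates. Readout: ACOX1 mRNA by Fluidigm qRT-PCR, housekeeping-normalized; bidirectional fit vs DMSO baseline.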

[7] = read-out: Alkaline Phosphatase, Placental (ALPP) gene, ALPP (gene 250); assay: LTEA_HepaRG_ALPP: Life Technologies and Expression Analysis (LTEA) Assay for Alkaline Phosphatase, Placental (ALPP) gene using HepaRG (AID 2283468)
How it was run: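 ALPP transcript level, measured by qRT-PCR and normalized to three housekeeping genes (ACTB, GAPDH, POLR2A), after 48 h dosing of differentiated HepaRG in serum-free induction medium. Top concentration 100 uM with half-log dilutions (8 points, 0.5% DMSO, duplicates); bidirectional fitting relative to DMSO.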

[8] = read-out: Bcl-2 (BAD) gene, BAD (gene 572); assay: LTEA_HepaRG_BAD: Life Technologies and Expression Analysis (LTEA) Assay for Bcl-2 (BAD) gene using HepaRG (AID 2283469)
How it was run: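 HepaRG, 48 h exposure, 8-pt half-log curve from 100 uM in 0.5% DMSO, duplicates. Readout: TaqMan qRT-PCR for BAD mRNA, housekeeping-normalised (ACTB/GAPDH/POLR2A); gain or loss fitted against DMSO baseline.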

[9] = read-out: Bcl-2 (BAX) gene, BAX (gene 581); assay: LTEA_HepaRG_BAX: Life Technologies and Expression Analysis (LTEA) Assay for Bcl-2 (BAX) gene using HepaRG (AID 2283470)
How it was run: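 qRT-PCR read-out of BAX mRNA, normalized to three housekeeping genes, after 48 h chemical exposure of human HepaRG cells in serum-free induction medium; eight-point half-log series, top 100 uM, 0.5% DMSO vehicle; bidirectional fit versus DMSO.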

[10] = read-out: Alpha-fetoprotein (AFP) gene, AFP (gene 174); assay: LTEA_HepaRG_AFP: Life Technologies and Expression Analysis (LTEA) Assay for Alpha-fetoprotein (AFP) gene using HepaRG (AID 2283472)
How it was run: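 qRT-PCR (Fluidigm TaqMan) readout of AFP transcript, normalized to three housekeeping genes, fitted bidirectionally against 0.5% DMSO baseline. HepaRG cells received chemicals for 48 h in serum-free induction medium, top concentration 100 uM, half-log steps.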

BCL2L11 (gene 10018) = assay: LTEA_HepaRG_BCL2L11: Life Technologies and Expression Analysis (LTEA) Assay for Bcl-2 (BCL2L11) gene using HepaRG (AID 2283473)
How it was run: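 BCL2L11 transcript levels are measured by Fluidigm qRT-PCR, normalized to three housekeeping genes. HepaRG cultures were plated 48 h, then treated 48 h with test chemical (top 100 uM, half-log, 0.5% DMSO vehicle); curves were fitted bidirectionally against DMSO.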

[11] = read-out: Apolipoprotein A-V (APOA5) gene, APOA5 (gene 116519); assay: LTEA_HepaRG_APOA5: Life Technologies and Expression Analysis (LTEA) Assay for Apolipoprotein A-V (APOA5) gene using HepaRG (AID 2283474)
How it was run: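 APOA5 transcript levels were quantified by qRT-PCR, normalized to three housekeeping genes, after 48 h chemical treatment of HepaRG cells (8 points, 100 uM maximum, half-log steps, 0.5% DMSO). Curves fitted in both directions against vehicle.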

[12] = read-out: Apoptosis regulator Bcl-2 (Homo sapiens) (UniProt P10415); assay: LTEA_HepaRG_BCL2: Life Technologies and Expression Analysis (LTEA) Assay for Bcl-2 gene using HepaRG (AID 2283475)
How it was run: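 qRT-PCR read-out (Fluidigm TaqMan) of BCL2 transcript, normalised to three housekeeping genes, after 48 h chemical exposure of HepaRG cells; 8-point half-log series, top 100 uM, 0.5% DMSO vehicle. Gain or loss of signal fitted relative to DMSO baseline.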

[13] = read-out: Bcl-2 (BID) gene, BID (gene 637); assay: LTEA_HepaRG_BID: Life Technologies and Expression Analysis (LTEA) Assay for Bcl-2 (BID) gene using HepaRG (AID 2283476)
How it was run: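 HepaRG, 48 h exposure, 8-pt half-log series, top 100 uM, 0.5% DMSO vehicle, duplicates. Readout: BID mRNA by TaqMan qRT-PCR; housekeeping-normalized; bidirectional curve fit vs DMSO baseline.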

Caspase-3 (Homo sapiens) = Caspase-3 (Homo sapiens) (UniProt P42574); assay: LTEA_HepaRG_CASP3: Life Technologies and Expression Analysis (LTEA) Assay for cysteine-aspartic acid protease (CASP3) using HepaRG (AID 2283477)
Chain of Caspase-3 (Homo sapiens) (P42574 whole entry, looked up): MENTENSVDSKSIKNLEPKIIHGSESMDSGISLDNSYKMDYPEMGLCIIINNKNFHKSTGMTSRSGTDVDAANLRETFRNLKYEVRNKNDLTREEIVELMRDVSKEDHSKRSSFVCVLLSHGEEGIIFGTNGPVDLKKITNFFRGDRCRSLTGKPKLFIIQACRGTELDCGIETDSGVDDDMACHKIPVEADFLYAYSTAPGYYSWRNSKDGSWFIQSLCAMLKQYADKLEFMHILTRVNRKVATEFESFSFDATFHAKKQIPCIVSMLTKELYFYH
How it was run: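 Expression of CASP3 was quantified by TaqMan qRT-PCR against three housekeeping genes (ACTB, GAPDH, POLR2A), bidirectionally versus 0.5% DMSO. HepaRG cultures received compounds in duplicate, top 100 uM with half-log steps, for 48 h in serum-free induction medium.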

[14] = read-out: ABC Transporter (ABCB1), ABCB1 (gene 5243); assay: LTEA_HepaRG_ABCB1: Life Technologies and Expression Analysis (LTEA) Assay for ABC Transporter (ABCB1) using HepaRG (AID 2283460)
How it was run: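 HepaRG, 48 h exposure, 8-pt half-log series from 100 uM, 0.5% DMSO vehicle, duplicates. Readout: ABCB1 transcript by Fluidigm TaqMan qRT-PCR, housekeeping-normalized; bidirectional curve fit vs DMSO baseline.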

[15] = read-out: ABC Transporter (ABCB11), ABCB11 (gene 8647); assay: LTEA_HepaRG_ABCB11: Life Technologies and Expression Analysis (LTEA) Assay for ABC Transporter (ABCB11) using HepaRG (AID 2283463)
How it was run: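 HepaRG, 48 h exposure, 8-pt half-log CRC top 100 uM, 0.5% DMSO vehicle, duplicates. Readout: TaqMan qRT-PCR of ABCB11 mRNA, housekeeping-normalized (ACTB/GAPDH/POLR2A). Bidirectional fit vs DMSO baseline.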

[16] = read-out: Cytochrome P450 (CYP24A1), CYP24A1 (gene 1591); assay: LTEA_HepaRG_CYP24A1: Life Technologies and Expression Analysis (LTEA) Assay for Cytochrome P450 (CYP24A1) using HepaRG (AID 2283478)
How it was run: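 mRNA of CYP24A1 quantified by TaqMan qRT-PCR (ACTB/GAPDH/POLR2A normalization) after 48 h chemical exposure of HepaRG cells, top concentration 100 uM, half-log steps, 0.5% DMSO vehicle, duplicates. Curves fitted bidirectionally against DMSO baseline.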

Measured: outcome

Chain of Apoptosis regulator Bcl-2 (Homo sapiens) (P10415 whole entry, looked up): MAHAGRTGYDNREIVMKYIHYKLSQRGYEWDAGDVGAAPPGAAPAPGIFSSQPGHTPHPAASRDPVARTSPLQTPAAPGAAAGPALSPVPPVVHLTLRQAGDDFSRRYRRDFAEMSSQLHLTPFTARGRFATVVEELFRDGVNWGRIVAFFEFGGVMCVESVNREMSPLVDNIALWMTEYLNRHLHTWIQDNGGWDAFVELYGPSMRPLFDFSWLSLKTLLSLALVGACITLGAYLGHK
Chain of Broad substrate specificity ATP-binding cassette transporter ABCG2 (Homo sapiens) (Q9UNQ0 whole entry, looked up): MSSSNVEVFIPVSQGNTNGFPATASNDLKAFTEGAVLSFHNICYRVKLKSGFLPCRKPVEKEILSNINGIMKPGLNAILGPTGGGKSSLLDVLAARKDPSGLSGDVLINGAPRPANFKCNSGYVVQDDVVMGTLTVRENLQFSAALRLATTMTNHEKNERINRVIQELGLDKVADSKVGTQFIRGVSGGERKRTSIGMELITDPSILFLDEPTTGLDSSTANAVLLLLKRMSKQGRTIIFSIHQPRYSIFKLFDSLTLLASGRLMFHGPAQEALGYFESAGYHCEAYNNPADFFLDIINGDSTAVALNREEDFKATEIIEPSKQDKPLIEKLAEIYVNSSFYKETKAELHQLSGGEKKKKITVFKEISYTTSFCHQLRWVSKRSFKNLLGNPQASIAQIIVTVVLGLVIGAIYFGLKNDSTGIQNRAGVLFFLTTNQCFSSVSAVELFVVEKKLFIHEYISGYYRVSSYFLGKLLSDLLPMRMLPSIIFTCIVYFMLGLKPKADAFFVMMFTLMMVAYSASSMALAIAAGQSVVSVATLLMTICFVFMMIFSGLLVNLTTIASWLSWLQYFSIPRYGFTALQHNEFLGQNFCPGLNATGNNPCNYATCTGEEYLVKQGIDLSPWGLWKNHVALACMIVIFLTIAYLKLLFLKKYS

CC(C)(C)c1ccc(O)cc1
not listed: [14] | [15] | [16]
inactive: all other assays above

c1ccc(OP(Oc2ccccc2)Oc2ccccc2)cc1
inactive: all assays above

CCCCc1ccccc1
inactive: all assays above

CCC1(c2ccccc2)C(=O)N=C(O)NC1=O (stereo not given)
inactive: all assays above

Cc1cccc(N)c1
inactive: all assays above

O=[N+]([O-])c1ccccc1
inactive: all assays above
